From PubChem BioAssay (NCATS)
“And” between values parts separate entries of the source, which are not always exact repeats. Equal values may be shown once. A number with no mark means an inactive call. Records with an inconclusive call do not appear. Where a call stands in place of a potency, no number is given. The source made the active and inactive calls. Unless noted, calls follow the shape of the dose curve; as a rule, active = well fitted curve in either direction with a large enough effect (not every such curve was filed as active); inconclusive = small, poorly fitted or top-dose-only effect, or another doubt; inactive = flat fitted curve, though single readings scatter.

How the values were obtained:
[1] = AP1 Signaling Pathway (AID 357);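 also: ME-180 reporter cells stimulated with EGF at its EC50 level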
Procedure, shortened: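 AP-1-bla ME-180 cells, Opti-MEM + 0.5% dialyzed FBS, plated overnight 37 °C. Cpd titration + EC50 EGF, 5 h 37 °C. CCF4 2.5 h RT; ex 405, em 460/530 ratio → %activity, AC50.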

[2] = target: Cytochrome P450 1A2 (Homo sapiens) (UniProt P05177); assay: p450-cyp1a2 (AID 410; calls by dose curve; also: potency is read from the fitted curve at half-maximal effect)
Procedure, shortened: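 20nM CYP1A2, 100uM Luciferin-ME (=Km), 100mM KPO4; cpd 10 min RT; +NADPH regen, 60 min RT; stop/detect 20 min; luminescence. Normalized to furafylline 57 uM = full inhibition.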

[3] = Stat Signaling Pathway (AID 446);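 also: ME-180 cervical cancer cells given 40 pM IL-6 alongside compound; SIE-controlled beta-lactamase reporter measured as 460/530 nm FRET emission ratio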
Procedure, shortened: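 FRET read-out (405 nm excitation, 460/530 nm emission) of a beta-lactamase reporter under a STAT-inducible element in ME-180 cervical carcinoma cells. Cells with compound receive 40 pM IL-6 for 5 h. Values are normalised to AC90 stimulation and AC90 JAK-inhibitor controls.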

[4] = target: Mitogen-activated protein kinase 10 (Mus musculus) (UniProt Q61831); assay: JNK3 AlphaScreen Assay (AID 530);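 also: kinase came from lysate of stimulated human HepG2 cells; signal reports phosphorylation of biotinylated GST-cJun 1-79 at Ser73 with 10 µM ATP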
Procedure, shortened: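 Kinase buffer: 20 mM Tris-HCl pH 7.6, 10 mM MgCl2, 1 mM DTT, 0.1 mM Na3VO4, 0.01% Tween-20; ATP 10 uM. Substrate biotin-GST-cJun(1-79), enzyme from activated HepG2 lysates. Detection by Ser73 phospho-antibody AlphaScreen.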

[5] = target: 3',5'-cyclic-AMP phosphodiesterase 4B (Homo sapiens) (UniProt Q07343); assay: qHTS Assay for Inhibitors of PDE-IV (AID 607; active = well fitted activation curve with a large enough effect in the main read-out, with a control signal flat, not every such curve was filed as active)
Procedure, shortened: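 Cell-based read-out of cAMP via a modified cyclic nucleotide-gated channel and membrane potential dye (535/590 nm) in HEK293 cells expressing PDE4 endogenously. Compounds tested up to 22.9 uM final; 100 uM RO 20-1724 reference.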

[6] = NFAT Signaling Pathway (AID 444); settings: Jurkat NFAT-bla M1, carbachol, beta-lactamase ratio, 5 h;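 also: carbachol stimulus at about its EC50 of 1 µM final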
Procedure, shortened: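 Read-out: CCF4 FRET ratio (460 nm/530 nm) after 1 h RT dye loading, used for %activity and AC50 from titration series. Cells: Jurkat NFAT-β-lactamase/M1 line, treated with compound plus 1 uM carbachol for 5 h, 37 °C.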

[7] = target: Glucocorticoid receptor (Homo sapiens) (UniProt P04150); assay: GR-GFP Redistribution (AID 450;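 active = compounds whose dose series gives a full or clear partial fitted curve of increased nuclear translocation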; also: potency is read from the fitted curve at half-maximal effect); settings: U2OS GR-GFP nuclear translocation, laser cytometry, 2 h
[8] = target: Glucocorticoid receptor (Homo sapiens) (UniProt P04150); assay: GR-EFC Redistribution (AID 451; calls by dose curve; also: potency is read from the fitted curve at half-maximal effect); settings: CHO-K1 GR-EFC translocation, beta-gal luminescence, 2 h
Procedure, shortened: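 Translocation of GR-ED fusion to nuclear EA restores b-gal, read by luminescence after 1 h room-temperature detection. Engineered CHO-K1 biosensor cells, 1,000/well, exposed 2 h at 37 C to titrations up to 46 uM final.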

[9] = Cell Viability - BJ (AID 421; calls by dose curve;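 also: potency is read from the fitted curve at half-maximal effect; cells exposed to compound for 40 hours at 37 °C before readout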); settings: BJ fibroblast viability, qHTS
Procedure, shortened: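 Cytotoxicity as drop in intracellular ATP (CellTiter-Glo, 20 min RT) after 40 hr compound exposure of BJ fibroblasts at 37 °C. Titrations scaled between DMSO and 100 uM tamoxifen, Hill-fitted for AC50.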

[10] = Cell Viability - Jurkat (AID 426;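 active = dose-dependent loss of cell ATP signal giving a full or clear fitted curve, ranked by lower potency value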;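 also: potency is read from the fitted curve at half-maximal effect; cells exposed to compound for 40 hours at 37 °C before ATP read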); settings: qHTS
Procedure, shortened: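 Luminescent ATP read-out (CellTiter-Glo, 20 min at room temperature) after 40 hr compound exposure at 37 °C of Jurkat E6-1 cells, 5000/well. Decreased ATP taken as cytotoxicity; AC50 from standard Hill equation.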

[11] = Cell Viability - Hek293 (AID 427;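 active = compounds whose dose-response curve shows a full or clear partial loss of cell viability, called from curve shape rather than a numeric limit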;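 also: potency is read from the fitted curve at half-maximal effect; cells exposed to compound for 40 hours at 37 °C before reading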); settings: qHTS
Procedure, shortened: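 Luminescent ATP content (CellTiter-Glo, 20 min at room temperature) was measured after a 40 hr, 37 °C compound exposure of HEK293 cells. AC50 values came from Hill-equation fits of qHTS concentration-response data normalized to DMSO and 100 uM tamoxifen.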

[12] = Cell Viability - HepG2 (AID 433; calls by dose curve;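 also: potency is read from the fitted curve at half-maximal effect; potency for ATP loss meaning cytotoxicity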); settings: qHTS
Procedure, shortened: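 Read-out is luciferase-based quantitation of cellular ATP as a measure of viable HepG2 cells after 40 h treatment at 37 °C. Signal decrease is scaled between DMSO-only and 100 uM tamoxifen controls, with AC50 fitted by the Hill equation.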

[13] = Cell Viability - MRC5 (AID 434; calls by dose curve;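 also: potency is read from the fitted curve at half-maximal effect; cells exposed to compound for 40 hours at 37 °C; potency reflects cytotoxicity seen as loss of intracellular ATP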); settings: MRC5 lung fibroblast viability, qHTS
Procedure, shortened: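 AC50 values come from Hill-equation fits of intracellular ATP loss, measured by CellTiter-Glo luminescence. Normal lung fibroblasts (MRC5) had 40 hr compound treatment at 37 C, normalized between DMSO and 100 uM tamoxifen.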

[14] = Cell Viability - SK-N-SH (AID 435; calls by dose curve; also: potency is read from the fitted curve at half-maximal effect); settings: SK-N-SH neuroblastoma cell viability qHTS
Procedure, shortened: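 Luminescent ATP signal served as the viability read-out after 40 hours of compound treatment of human neuroblastoma SK-N-SH cells. Concentration-response data, scaled between DMSO and 100 uM tamoxifen, gave AC50 values by standard Hill modeling.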

[15] = Cell Viability - N2a (AID 540; active = well fitted curve in the direction sought with a large enough effect; an effect the other way counts as inactive or inconclusive; also: nearly all actives have a fitted effect of over 45% in size); settings: N2a mouse neuroblastoma cell viability; activity change, negative = cytotoxicity: at 92.2 µM (top of the series)
Procedure, shortened: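 N2a mouse neuroblastoma, 1500 cells/well, 5 hr settle; compound 40 hr, 37 °C; CellTiter-Glo 20 min RT; luminescence; Hill-fit AC50.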

[16] = Cell Viability - NIH 3T3 (AID 541; active = well fitted curve in the direction sought with a large enough effect; an effect the other way counts as inactive or inconclusive; also: nearly all actives have a fitted effect of over 25% in size)
Procedure, shortened: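 qHTS format; 40 hr compound exposure, 37 °C; CellTiter-Glo luminescence (cellular ATP) read-out after 20 min at RT. Decrease in ATP = cytotoxicity; AC50 from standard Hill fit.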

[17] = Cell Viability - HUV-EC-C (AID 542; active = well fitted curve in the direction sought with a large enough effect; an effect the other way counts as inactive or inconclusive; also: nearly all actives have a fitted effect of over 35% in size)
Procedure, shortened: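 Luminescent ATP read-out (CellTiter-Glo, 20 min room temperature) after 40 hr compound treatment of HUV-EC-C cells at 37 °C. Concentration-response data fitted with the standard Hill equation to give AC50; tamoxifen and doxorubicin served as positive controls.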

[18] = Cell Viability - H-4-II-E (AID 543; active = well fitted curve in the direction sought with a large enough effect; an effect the other way counts as inactive or inconclusive; also: nearly all actives have a fitted effect of over 35% in size; also: potency is read from the fitted curve at half-maximal effect)
Procedure, shortened: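 qHTS, rat hepatoma H-4-II-E, 1500 cells/well; 40 hr compound exposure, 37 °C; CellTiter-Glo ATP luminescence after 20 min RT; AC50 by standard Hill fit.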

[19] = Cell Viability - SH-SY5Y (AID 544; active = well fitted curve in the direction sought with a large enough effect; an effect the other way counts as inactive or inconclusive; also: nearly all actives have a fitted effect of over 55% in size)
Procedure, shortened: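 SH-SY5Y, 1500 cells/well, 5 hr pre-incubation 37 °C; cpd 40 hr 37 °C; CellTiter-Glo 20 min RT; luminescence (ATP) read. qHTS concentration-response, Hill fit → AC50. Tamoxifen, doxorubicin as positive controls.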

[20] = Cell Viability - Mesenchymal (AID 546; active = well fitted curve in the direction sought with a large enough effect; an effect the other way counts as inactive or inconclusive;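 also: cells exposed to compound for 40 hours before reading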; also: potency is read from the fitted curve at half-maximal effect)
Procedure, shortened: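 CellTiter-Glo luminescence (intracellular ATP, 20 min room temperature) after 40 hr compound exposure at 37 °C of 1000 glomerulus-derived human kidney mesenchymal cells/well; AC50 values obtained by fitting qHTS concentration-response data to the Hill equation.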

3',5'-cyclic-AMP phosphodiesterase 4B (Homo sapiens), sequence (Q07343 whole entry, looked up): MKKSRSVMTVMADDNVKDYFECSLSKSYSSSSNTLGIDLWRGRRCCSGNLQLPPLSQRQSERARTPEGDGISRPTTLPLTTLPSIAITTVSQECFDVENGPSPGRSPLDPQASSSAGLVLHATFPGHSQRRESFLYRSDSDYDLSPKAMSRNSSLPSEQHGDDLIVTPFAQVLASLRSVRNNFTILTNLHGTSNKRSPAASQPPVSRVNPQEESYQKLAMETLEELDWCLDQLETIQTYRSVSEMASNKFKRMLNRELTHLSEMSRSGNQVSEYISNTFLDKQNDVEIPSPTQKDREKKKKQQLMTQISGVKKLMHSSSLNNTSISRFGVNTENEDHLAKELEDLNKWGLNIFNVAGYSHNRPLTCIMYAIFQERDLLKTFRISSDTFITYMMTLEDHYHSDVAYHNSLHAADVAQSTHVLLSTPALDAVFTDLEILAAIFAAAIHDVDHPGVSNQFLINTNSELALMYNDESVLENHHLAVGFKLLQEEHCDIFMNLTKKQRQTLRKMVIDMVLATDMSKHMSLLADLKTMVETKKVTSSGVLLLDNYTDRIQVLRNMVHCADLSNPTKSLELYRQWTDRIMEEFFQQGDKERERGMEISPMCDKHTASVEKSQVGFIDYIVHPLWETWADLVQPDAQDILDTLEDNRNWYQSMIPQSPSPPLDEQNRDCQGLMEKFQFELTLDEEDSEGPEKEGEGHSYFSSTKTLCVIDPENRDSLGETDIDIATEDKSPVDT
Glucocorticoid receptor (Homo sapiens), sequence (P04150 whole entry, looked up, the tested form may be a part): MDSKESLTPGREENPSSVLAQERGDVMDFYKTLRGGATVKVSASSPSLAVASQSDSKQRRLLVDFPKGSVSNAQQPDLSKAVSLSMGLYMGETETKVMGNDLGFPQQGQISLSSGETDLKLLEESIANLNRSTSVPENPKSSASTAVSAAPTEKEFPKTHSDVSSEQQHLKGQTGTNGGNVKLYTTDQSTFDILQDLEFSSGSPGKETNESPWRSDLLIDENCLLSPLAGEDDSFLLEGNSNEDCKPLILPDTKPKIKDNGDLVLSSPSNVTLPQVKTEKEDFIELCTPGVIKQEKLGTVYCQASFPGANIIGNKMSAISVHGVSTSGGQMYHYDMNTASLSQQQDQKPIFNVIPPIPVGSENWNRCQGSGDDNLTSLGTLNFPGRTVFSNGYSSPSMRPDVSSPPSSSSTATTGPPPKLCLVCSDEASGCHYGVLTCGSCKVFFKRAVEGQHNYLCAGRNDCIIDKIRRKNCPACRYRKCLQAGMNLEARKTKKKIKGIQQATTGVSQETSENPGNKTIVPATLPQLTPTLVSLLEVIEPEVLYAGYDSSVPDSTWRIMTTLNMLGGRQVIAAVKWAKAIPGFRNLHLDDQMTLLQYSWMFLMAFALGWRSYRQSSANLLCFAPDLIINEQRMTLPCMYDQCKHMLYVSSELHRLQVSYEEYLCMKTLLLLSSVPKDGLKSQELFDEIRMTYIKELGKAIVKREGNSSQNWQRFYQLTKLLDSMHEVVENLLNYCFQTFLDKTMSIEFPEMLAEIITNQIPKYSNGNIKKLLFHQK
Cytochrome P450 1A2 (Homo sapiens), sequence (P05177 whole entry, looked up): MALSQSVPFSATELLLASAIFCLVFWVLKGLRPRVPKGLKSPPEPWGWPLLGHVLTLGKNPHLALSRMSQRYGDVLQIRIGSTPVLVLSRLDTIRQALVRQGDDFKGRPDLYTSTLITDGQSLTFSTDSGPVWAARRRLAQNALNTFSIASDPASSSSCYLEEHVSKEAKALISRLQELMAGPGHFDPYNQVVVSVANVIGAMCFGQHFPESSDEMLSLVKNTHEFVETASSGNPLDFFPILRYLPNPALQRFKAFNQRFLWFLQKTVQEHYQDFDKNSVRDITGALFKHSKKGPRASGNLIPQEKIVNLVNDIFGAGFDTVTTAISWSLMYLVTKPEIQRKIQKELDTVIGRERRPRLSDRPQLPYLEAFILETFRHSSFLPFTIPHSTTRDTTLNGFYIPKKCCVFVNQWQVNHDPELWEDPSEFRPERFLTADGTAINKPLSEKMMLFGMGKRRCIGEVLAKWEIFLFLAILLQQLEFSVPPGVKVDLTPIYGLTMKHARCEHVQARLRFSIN

For `CCCCc1ccc2nc(NC(=O)OC)[nH]c2c1`, the outcome [1] was “inactive”, the Potency [2] was 0.501 µM (active) and the outcome [3] was “inactive”. The Potency [4] was “inactive” and the outcome [5] was “inactive”.

In the case of `CC1(C)C(=O)N(CCN2CCC(C(=O)c3ccc(F)cc3)CC2)c2ccccc21`, the outcome [1] is reported as “inactive”, the Potency [2] is reported as “inactive” and the activity change, negative = inhibition ([6]; at 38 µM (top of the series)) is reported as -22.8%. For the same molecule, the outcome [3] was “inactive”, the Potency [7] was over 46 µM and the Potency [8] was over 46 µM. For the same molecule, the outcome [5] was “inactive”.

With `Cc1ccc(C)c(OCCCC(C)(C)C(=O)O)c1` the outcome [1] was “inactive”, the Potency [2] was 12.6 µM (active) and the Potency [9] was over 92 µM. The Potency [10] was over 92 µM, the Potency [11] was over 92 µM and the Potency [12] was over 92 µM. The Potency [13] was over 92 µM, the Potency [14] was over 92 µM and the activity change, negative = inhibition ([6]; at 17.2 µM (top of the series)) was 0.602% and 17.8%. The outcome [3] was “inactive”, the Potency [4] was “inactive” and the Potency [15] was “inactive”. The Potency [16] was “inactive”, the Potency [17] was “inactive” and the Potency [18] was “inactive”. The Potency [19] was “inactive”, the Potency [20] was “inactive” and the outcome [5] was “inactive”.

With `Cc1nc2n(c(=O)c1CCN1CCC(c3noc4cc(F)ccc34)CC1)CCCC2` the outcome [1] was “inactive”, the Potency [2] was “inactive” and the outcome [3] was “inactive”. The Potency [4] was “inactive” and the outcome [5] was “inactive”.

With `Oc1ccc(-c2nc(-c3ccc(F)cc3)c(-c3ccncc3)[nH]2)cc1` the outcome [1] was “inactive”, the Potency [2] was 15.8 µM (active) and the outcome [3] was “inactive”. For the same molecule, the Potency [7] was over 46 µM, the Potency [8] was over 46 µM and the outcome [5] was “inactive”.

For `O=c1cc(N2CCOCC2)oc2c(-c3ccccc3)cccc12`, the outcome [1] was “inactive”, the Potency [2] was 1.58 µM (active) and 200 nM (active) and the activity change, negative = inhibition ([6]; at 38 µM (top of the series)) was -14.3%. The outcome [3] was “inactive”, the Potency [7] was over 46 µM and the Potency [8] was over 46 µM. For the same molecule, the Potency [4] was “inactive” and the outcome [5] was “inactive”.

With `CCc1nc(N)nc(N)c1-c1ccc(Cl)cc1` the outcome [1] was “inactive”, the Potency [2] was 10 µM (active) and the Potency [9] was over 92 µM. The Potency [10] was 3.02 µM (active), the Potency [11] was 1.64 µM (active) and the Potency [12] was 1.05 µM (active). For the same molecule, the Potency [13] was over 92 µM, the Potency [14] was 25.6 µM (active) and the activity change, negative = inhibition ([6]; at 17.2 µM (top of the series)) was -6.33% and 6.33%. The outcome [3] was “inactive”, the Potency [7] was over 20.6 µM and the Potency [8] was over 20.6 µM. The Potency [4] was “inactive”, the Potency [17] was “inactive” and the Potency [18] was 0.158 µM (active). For the same molecule, the Potency [19] was “inactive” and the Potency [20] was 2 µM (active).

With `COc1c2occc2cc2ccc(=O)oc12` the outcome [1] was “inactive”, the Potency [9] was over 92 µM and the Potency [10] was over 92 µM. The Potency [11] was over 92 µM, the Potency [12] was over 92 µM and the Potency [13] was over 92 µM. The Potency [14] was over 92 µM, the activity change, negative = inhibition ([6]; at 17.2 µM (top of the series)) was 0.388% and the outcome [3] was “inactive”. For the same molecule, the Potency [7] was over 20.6 µM, the Potency [8] was over 20.6 µM and the Potency [4] was “inactive”. For the same molecule, the Potency [15] was “inactive”, the Potency [16] was “inactive” and the Potency [17] was “inactive”. The Potency [18] was “inactive”, the Potency [19] was “inactive” and the Potency [20] was “inactive”.

For `CN1C(C(=O)Nc2ccccn2)=C(O)c2sccc2S1(=O)=O`, the outcome [1] was “inactive”, the Potency [2] was “inactive” and the activity change, negative = inhibition ([6]; at 17.2 µM (top of the series)) was 9.83%. The outcome [3] was “inactive”, the Potency [7] was over 20.6 µM and the Potency [8] was over 20.6 µM. For the same molecule, the Potency [4] was “inactive” and the outcome [5] was “inactive”.

For `Cc1cc(C2CCCCC2)n(O)c(=O)c1`, the outcome [1] was “inactive”, the Potency [2] was 15.8 µM (active) and the outcome [3] was “inactive”. The Potency [7] was over 20.6 µM, the Potency [8] was over 20.6 µM and the Potency [4] was “inactive”. For the same molecule, the outcome [5] was “inactive”.

With `NNc1nncc2ccccc12` the outcome [1] was “inactive”, the Potency [2] was 3.16 µM (active) and 1 µM (active) and the activity change, negative = inhibition ([6]; at 17.2 µM (top of the series)) was -29.1%. For the same molecule, the activity change, negative = inhibition ([6]; at 38 µM (top of the series)) was 8.48%, the outcome [3] was “inactive” and the Potency [7] was > 46 µM and > 20.6 µM. For the same molecule, the Potency [8] was > 46 µM and > 20.6 µM, the Potency [4] was “inactive” and the outcome [5] was “inactive”.

In the case of `O=c1c(O)c(-c2ccc(O)cc2O)oc2cc(O)cc(O)c12`, the outcome [1] is reported as “inactive”, the Potency [2] is reported as 12.6 µM (active) and the activity change, negative = inhibition ([6]; at 17.2 µM (top of the series)) is reported as 10%. The activity change, negative = inhibition ([6]; at 38 µM (top of the series)) was 2.93%, the Potency [7] was > 46 µM and > 20.6 µM and the Potency [8] was over 46 µM. For the same molecule, the Potency [4] was “inactive” and the outcome [5] was “inactive”.

For `NC(=NCc1ccccc1)NC(=O)c1nc(Cl)c(N)nc1N`, the outcome [1] was “inactive”, the Potency [2] was 12.6 µM (active) and 10 µM (active) and the activity change, negative = inhibition ([6]; at 17.2 µM (top of the series)) was -15.5%. The activity change, negative = inhibition ([6]; at 38 µM (top of the series)) was -27.8%, the outcome [3] was “inactive” and the Potency [7] was > 46 µM and > 20.6 µM. For the same molecule, the Potency [8] was > 46 µM and > 20.6 µM, the Potency [4] was “inactive” and the outcome [5] was “inactive”.
